Experimental data reported in PubChem BioAssay (NCATS).
Records with an inconclusive call do not appear. Where a call stands in place of a potency, no number is given. Unmarked numbers belong to inactive results. Active and inactive are the calls of the source. Calls follow the shape of the dose curve; as a rule, active = well fitted curve in the direction sought with a large enough effect; inconclusive = small, poorly fitted or top-dose-only effect, or another doubt; inactive = no such curve, though single readings can be large; an effect the other way counts as inactive or inconclusive. Bridge positions count the residues as written; N and C are the ends. Square brackets hold non-standard residues; d marks the D form. Peptide text beside a SMILES is read from it. ξ: configuration not given here. ξTyr(βOH) = NC(C(=O)O)C(O)c1ccc(O)cc1; NMeY = CN[CH](Cc1ccc(O)cc1)C(=O)O

Assays:
[1] = target: Cellular tumor antigen p53 (Homo sapiens) (UniProt P04637); test: Primary qHTS for small molecule compounds that upregulate eGFP-tagged delta133p53alpha (in N-terminal) cells. (AID 2060322); details: NCI-H358 eGFP-delta133p53alpha fluorescence, 24 h; activation: active compounds read high; also: nearly all actives have a fitted effect of over 75% in size; also: potency is read from the fitted curve at half-maximal effect;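 as to activation: cells pre-induced with doxycycline then dosed without doxycycline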
Sequence of Cellular tumor antigen p53 (Homo sapiens) (P04637 whole entry, looked up): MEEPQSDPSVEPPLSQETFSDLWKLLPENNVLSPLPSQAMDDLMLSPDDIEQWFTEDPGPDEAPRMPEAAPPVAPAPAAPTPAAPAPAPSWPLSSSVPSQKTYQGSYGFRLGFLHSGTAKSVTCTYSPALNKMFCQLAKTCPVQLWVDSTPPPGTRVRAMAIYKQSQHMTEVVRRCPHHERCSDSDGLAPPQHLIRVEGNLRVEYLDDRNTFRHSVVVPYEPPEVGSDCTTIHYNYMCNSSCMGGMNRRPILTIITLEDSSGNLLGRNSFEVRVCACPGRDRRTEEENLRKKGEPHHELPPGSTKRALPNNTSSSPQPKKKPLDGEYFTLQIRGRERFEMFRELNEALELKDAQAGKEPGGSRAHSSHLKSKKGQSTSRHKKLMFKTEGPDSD
Procedure, shortened: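 NCI-H358 cells pre-induced 24 h with 10 ng/ml doxycycline for eGFP-delta133p53alpha, plated dox-free and exposed 24 h at 37C to titrated compounds. Fixed, Hoechst-stained; gated GFP peak intensity by laser scanning cytometry, normalized to DMSO (0%) and 57.5 uM 5-azacytidine (100%).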

[2] = target: Aldehyde dehydrogenase, mitochondrial (Homo sapiens) (UniProt P05091); test: qHTS for Inhibitors of the Aldehyde Dehydrogenase Family (ALDH2) Primary screen (AID 2061308); details: ALDH2 enzyme inhibition qHTS, 1536-well; series mostly up to 56 µM; also: nearly all actives have a fitted effect of over 55% in size
[3] = target: Retinaldehyde dehydrogenase 3 (Homo sapiens) (UniProt P47895); test: qHTS for Inhibitors of the Aldehyde Dehydrogenase Family (ALDH1A3) Primary screen (AID 2061315); details: ALDH inhibition qHTS; series mostly up to 56 µM

| Structure (SMILES) | activation [1] | Potency [2] | Potency [3] | Potency [1] | activity change, negative = inhibition [2] | activity change, negative = inhibition [3] |
| --- | --- | --- | --- | --- | --- | --- |
| CCCC1=CC2=C(CO1)C(=O)C(C)(OC(=O)c1c(C)cc(OC)cc1O)C(O)C2 (stereo unspecified) | -24.4% | inactive | inactive |  |  |  |
| O=C(O)CC1(O)C(=O)Nc2ccccc21 (stereo unspecified) | 1.79% | inactive | inactive |  |  |  |
| Cc1onc(-c2c(F)cccc2Cl)c1C(=O)N[C@@H]1C(=O)N2[C@@H]1SC(C)(C)[C@@H]2C(=O)O | -1.67% | inactive | inactive |  |  |  |
| COc1cc2nc(=NC(=O)c3cccnc3)n3c(c2cc1OC)NCC3 | 3.34% | inactive | inactive |  |  |  |
| CC1=C(CC/C(C)=C/C(=O)O)[C@@]2(C)CCCC(C)(C)C2CC1=O (stereo partly specified) | 6.25% | inactive | inactive |  |  |  |
| CC(=O)OC1C[C@@]2(C)[C@@H](CC[C@@H](C)[C@]23Cc2c(O)cc4c(c2O3)CNC4=O)C(C)(C)[C@@H]1O (stereo partly specified) | 9.92% | inactive | inactive |  |  |  |
| NC(=NCCCCCCN=C(N)/N=C(\N)Nc1ccc(Cl)cc1)/N=C(\N)Nc1ccc(Cl)cc1 |  | inactive | inactive | 30.1 µM (active) |  |  |
| CC1(C)Oc2ncnc(N)c2N=C1c1ccc(C2CCC(CC(=O)O)CC2)cc1 (stereo unspecified) | -4.46% | inactive | inactive |  |  |  |
| CC(C)=CCc1cc2c(cc1O)OC[C@H]1c3ccc(O)cc3O[C@@H]21 | -3.82% | inactive | inactive |  |  |  |
| CC(C)=CCC/C(C)=C/CO[C@@H]1O[C@H](CO[C@@H]2O[C@@H](CO)[C@H](O)[C@H]2O)[C@@H](O)[C@H](O)[C@H]1O | -29.5% | inactive | inactive |  |  |  |
| CC(=O)OC(C)C(C)(O)C(=O)O[C@@H]1CC[C@]2(C)CC(=O)C(=C(C)C)C[C@H]2[C@]1(C)OC(C)=O (stereo partly specified) | 2.29% | inactive | inactive |  |  |  |
| CCCCCOC(=O)Nc1nc(=O)n(C2O[C@H](C)[C@@H](O)[C@H]2O)cc1F (stereo partly specified) | -11.7% | inactive | inactive |  |  |  |
| CC1C(OC(=O)c2ccccc2)C(O)C2C(C(=O)O)=COC(OC3OC(CO)C(O)C(O)C3O)C12 (stereo unspecified) | -16% | inactive | inactive |  |  |  |
| COc1ccc(CN2CCN(CCCSc3cc(C(C)(C)C)c(O)c(C(C)(C)C)c3)CC2)c(OC)c1OC | 16.3% | inactive | inactive |  |  |  |
| CC(C)C1NC(=O)CNC(=O)C2CCCN2C(=O)C(Cc2c[nH]c3ccccc23)NC(=O)CNC(=O)C(C(O)c2ccc(O)cc2)NC(=O)CNC1=O (stereo unspecified) (cyclo(G[ξTyr(βOH)]GWPGV); configuration not given here) | -9.92% | inactive | inactive |  |  |  |
| CCC(C)/C=C(C)/C=C/C1=CC2=C(Cl)C(=O)C(C)(OC(C)=O)C(=O)C2=CN1C(CC(=O)O)C(=O)O (stereo unspecified) | 9.82% | inactive | inactive |  |  |  |
| C[C@@H]1CC[C@@]2(OC1)O[C@H]1C[C@H]3[C@@H]4CC=C5C[C@@H](O)CC[C@]5(C)[C@H]4CC[C@]3(C)[C@H]1[C@@H]2C | -4.46% | inactive | inactive |  |  |  |
| COc1ccc([C@H]2Cc3cccc(O)c3C(=O)O2)cc1 | 3.05% | inactive | inactive |  |  |  |
| COc1cc(/C=C/C(=O)OC[C@H]2O[C@@](CO)(O[C@H]3O[C@H](CO)[C@@H](O)[C@H](O)[C@H]3O)[C@@H](OC(=O)/C=C/c3ccc(O)c(OC)c3)[C@@H]2O)ccc1O | -3.82% | inactive | inactive |  |  |  |
| OC[C@H]1O[C@@H](OCCc2ccc(O)cc2)[C@H](O)[C@@H](O)[C@@H]1O | -13.7% | inactive | inactive |  |  |  |
| C[C@@H]1O[C@@H](OC[C@H]2O[C@@H](OC(CCCCc3ccc(O)cc3)CCc3ccc(O)cc3)[C@H](O)[C@@H](O)[C@@H]2O)[C@H](O)[C@H](O)[C@H]1O (stereo partly specified) | 6.11% | inactive | inactive |  |  |  |
| C=CC(C)(O)CC/C=C(\C)C(=O)OC1CC2(C(=O)O)CCC3(C)C(=CCC4C5(C)CCC(OC6OC(COC7OCC(O)C(O)C7O)C(O)C(OC7OCC(O)C(O)C7O)C6OC6OC(CO)C(O)C(O)C6OC6OCC(O)C(O)C6O)C(C)(C)C5CCC43C)C2CC1(C)C (stereo unspecified) | -7.14% |  |  |  | 3.26% [at 11.2 µM] | -4.78% [at 11.2 µM] |
| c1nc(NC2CCCCCC2)c2cc(CNC[C@H]3CCCO3)sc2n1 | -0.893% | inactive | inactive |  |  |  |
| COc1c(/C=C/C(C)(C)O)ccc2c1C(=O)OCc1cc(C)cc(O)c1O2 | -12.5% | inactive | inactive |  |  |  |
| CCC(C)C1NC(=O)C2CCCN2C(=O)C(NC(C)=O)C(C)OC(=O)C(Cc2ccc(OC)cc2)N(C)C(=O)C2CCCN2C(=O)C(C(C)C)NC1=O (stereo unspecified) (Ac-TPIVP[NMeY](Me); ester 1-C; configuration not given here) | 15.3% | inactive | inactive |  |  |  |
| Cc1ccc(Sc2cncc3sc(C(N)=O)cc23)cc1 | -17.7% | inactive | inactive |  |  |  |

| Structure (SMILES) | activation [1] | Potency [2] | Potency [3] | Potency [1] | activity change, negative = inhibition [2] | activity change, negative = inhibition [3] |
| --- | --- | --- | --- | --- | --- | --- |
| CNS(=O)(=O)c1ccccc1Nc1nc(Nc2ccc(N3CCN(C)CC3)cc2OC)ncc1Cl |  | inactive | inactive | 21.3 µM (active) |  |  |
| C=CC1C(OC2OC(CO)C(O)C(O)C2O)OC=C(C(=O)OC)C1CC(=O)OCC1C(C)C(O)CC1C(CO)COC(=O)CC1C(C(=O)O)=COC(OC2OC(CO)C(O)C(O)C2O)/C1=C\C (stereo unspecified) | -16% | inactive | inactive |  |  |  |
| O=C(CCc1ccccc1)N1CCC(O)(Cn2cnc3cc(Cl)ccc3c2=O)CC1 | -13.7% | inactive | inactive |  |  |  |
| CC1CCC2C(C)(C)[C@H](O)CC[C@]2(C)C12Cc1c(O)cc3c(c1O2)CN(C(CCC(=O)O)C(=O)O)C3=O (stereo partly specified) | -2.29% | inactive | inactive |  |  |  |
| C/C(=C\C=C\C(C)C1CCC2(C)C3CCC4C(C)(C)C(=O)CCC45CC35CCC12C)C(=O)O (stereo unspecified) | 5.36% | inactive | inactive |  |  |  |
| CC1OC(OC2C(OC3C(O[C@H]4CC[C@@]5(C)C(CC[C@]6(C)C5C(=O)C=C5C7CC(C)(C)CC(O)[C@]7(C)CC[C@]56C)C4(C)C)OC(C(=O)O)C(O)C3O)OCC(O)C2O)C(O)C(O)C1O (stereo partly specified) | 2.29% | inactive | inactive |  |  |  |
| CC(C)C1(O)NC(=O)C(CC2(O)c3ccccc3N3C(=O)C(C)(C)NC32)n2c1nc1ccccc1c2=O (stereo unspecified) | -3.05% | inactive | inactive |  |  |  |
| COc1ccc(CNC(=O)c2sc3nc(C)cc(C)c3c2N)cc1 | -8.11% | inactive | inactive |  |  |  |
| COC1=CC(=O)CC(C)C12Oc1cc(OC)cc(O)c1C2=O (stereo unspecified) | 16.8% | inactive | inactive |  |  |  |
| CCC(C)C(=O)O[C@H]1C[C@](C)(O)[C@]23OC(C)(C)[C@H](C[C@H](OC(=O)c4ccccc4)[C@]2(COC(C)=O)[C@H]1OC(=O)C(C)CC)[C@H]3OC(C)=O (stereo partly specified) | 11.5% | inactive | inactive |  |  |  |
| COC(=O)CC(O)CC(O)/C=C/c1c(C)ccc2c1C(OC(C)=O)CC(C)C2 (stereo unspecified) | -0.763% | inactive | inactive |  |  |  |
| CC1OC(OC2C(O)C(C(=O)O)OC(OC3CCC4(C)C(CCC5(C)C4C=CC4=C6CC(C)(C)CC(O)C6(C)CCC45C)C3(C)C)C2OC2OCC(O)C(O)C2O)C(O)C(O)C1O (stereo unspecified) | -19.1% | inactive | inactive |  |  |  |
| COc1c(C)c(OCC=C(C)C)cc2c1CNC2=O | -19.8% | inactive | inactive |  |  |  |
| Cc1ccccc1NC(=O)Nc1ccc(CC(=O)N(C)[C@@H](CC(C)C)C(=O)NCC[C@H](NC(=O)[C@@H]2CCCN2S(=O)(=O)c2cc(Cl)cc(Cl)c2)C(=O)O)cc1 | 1.67% | inactive | inactive |  |  |  |
| COCC1OC(OC(C)(C)C2CCC3(C)C=C(C4CCC5C4(C)CC(O)C4OC(C(C)(C)O)CCC45C)CCC3O2)C(NC(C)=O)C(O)C1O (stereo unspecified) | 5.34% | inactive | inactive |  |  |  |
| O=C(COc1cccc2c(=O)[nH]ccc12)c1ccccc1 | -14.5% | inactive | inactive |  |  |  |
| CCC(C)C(=O)O[C@H]1CCC=C2C=C[C@H](C)[C@H](CC[C@@H](O)C[C@@H](O)CC(=O)O)[C@H]21 (stereo partly specified) | -32.8% | inactive | inactive |  |  |  |
| CC(C)(C)NCCCNC(=O)c1cccc(Br)c1 | -8.59% | inactive | inactive |  |  |  |
| CN1C(=O)c2ccccc2-n2c(nc3ccccc3c2=O)/C1=C/c1ccccc1 | 2.29% | inactive | inactive |  |  |  |
| CC(C)=C1CC2[C@](C)(CC[C@@H](OC(=O)C3(C)OC3C)[C@@]2(C)O)CC1=O (stereo partly specified) | -20.6% | inactive | inactive |  |  |  |
| C=C1CC23CC1(O)CCC2C1=CC2OC(=O)C(C)(C2O)C1C3C(=O)O (stereo unspecified) | 6.87% | inactive | inactive |  |  |  |
| COc1ccccc1[C@@H]1C2=C(CC(C)(C)CC2=O)Nc2n[nH]c(C(F)(F)F)c21 | 9.67% | inactive | inactive |  |  |  |
| OC[C@H]1O[C@@H](OC[C@H]2O[C@@H](OCc3ccccc3)[C@H](O)[C@@H](O)[C@@H]2O)[C@H](O)[C@@H](O)[C@@H]1O | -3.82% | inactive | inactive |  |  |  |
| O=C(O)Cc1cn([C@@H]2O[C@H](CO)[C@@H](O)[C@H](O)[C@H]2O[C@@H]2O[C@H](CO)[C@@H](O)[C@H](O)[C@H]2O)c2ccccc12 | 3.82% | inactive | inactive |  |  |  |
| CCOC(=O)c1cnn(-c2ccccc2)c1NC(=O)c1cc2nc(-c3ccco3)cc(C(F)(F)Cl)n2n1 | 0.955% | inactive | inactive |  |  |  |
| CC(=O)O[C@H]1C[C@@]2(C)[C@@H](CC[C@H]3[C@@]4(C)C=CC(=O)[C@@H](C)[C@@H]4[C@H](OC(C)=O)C(=O)[C@@]32C)/C1=C(\CCC=C(C)C)C(=O)O | -16% | inactive | inactive |  |  |  |
